# According to PubChem BioAssay (NCATS):
# Records with an inconclusive call do not appear. Where a call stands in place of a potency, no number is given. The source made the active and inactive calls. Unless noted, the call rests on the fitted dose curve; in most records, active means well fitted curve in the direction sought with a large enough effect; inconclusive means small, poorly fitted or top-dose-only effect, or another doubt; inactive means no such curve, though single readings can be large; an effect the other way counts as inactive or inconclusive. Starred links: 1 amine or outer side, 2 acyl side, 3 side chain; linkers in the order of their positions; H or OH if unused. Positions of bridges follow the written chain, without caps; N, C: chain ends. Non-standard residues stand in square brackets, D forms with d. Residues, ends and D or L forms follow the SMILES beside them. *: point of attachment. X4 = NC1=N[C@@H](O)C[C@H]([C@H](N[*:1])C(=O)[*:2])N1; ΔAla(3-NHCONH2) = NC(=O)NC=C(N)C(=O)O; β3hOrn = NCCC[C@H](N)CC(=O)*; Dap = NC[C@H](N)C(=O)O
# Key:
# [1] = AP1 Signaling Pathway (AID 357; active means well fitted curve in either direction with a large enough effect, not every such curve was filed as active;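 further: ME-180 reporter cells stimulated with EGF at its EC50 level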); settings: ME-180 AP-1-bla reporter, EGF-induced, beta-lactamase ratio, 5 h; at 7.69 µM (top of the series) unless noted
# Method in brief: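 In this screen, ME-180 cells in Opti-MEM with 0.5% dialyzed FBS received EC50 EGF and compound titrations for 5 h. AP-1 reporter beta-lactamase was detected via CCF4 ratio, giving AC50 for positive and negative modulators.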
# [2] = target: Cytochrome P450 1A2 (Homo sapiens) (UniProt P05177); assay: p450-cyp1a2 (AID 410; calls by dose curve; further: potency means the concentration at half of the fitted maximal effect)
# Method in brief: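 Inhibition was calculated relative to 57 uM furafylline (full inhibition). The reaction used human CYP1A2 at 20nM with Luciferin-ME at its Km, 100uM, driven by an NADPH-regenerating system for 60 min at room temperature.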
# [3] = Stat Signaling Pathway (AID 446; active means well fitted curve in either direction with a large enough effect, not every such curve was filed as active;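 further: ME-180 cervical cancer cells given 40 pM IL-6 alongside compound; SIE-controlled beta-lactamase reporter measured as 460/530 nm FRET emission ratio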); settings: ME-180 SIE beta-lactamase reporter, IL-6 stimulated, 5 h; at 7.69 µM (top of the series) unless noted
# Method in brief: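 Screening format detects activators and inhibitors alike: ME-180 SIE-bla cells stimulated at 40 pM IL-6 for 5 hrs with compound, then dual-emission beta-lactamase read at 405 nm excitation.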
# [4] = target: Glucocorticoid receptor (Homo sapiens) (UniProt P04150); assay: GR-GFP Redistribution (AID 450;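 active means compounds whose dose series gives a full or clear partial fitted curve of increased nuclear translocation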; further: potency means the concentration at half of the fitted maximal effect); settings: U2OS GR-GFP nuclear translocation, laser cytometry, 2 h
# [5] = target: Glucocorticoid receptor (Homo sapiens) (UniProt P04150); assay: GR-EFC Redistribution (AID 451; calls by dose curve; further: potency means the concentration at half of the fitted maximal effect); settings: CHO-K1 GR-EFC translocation, beta-gal luminescence, 2 h
# Method in brief: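 CHO-K1 cells expressing nuclear EA and GR-ED fragments of b-gal; compounds titrated up to 46 uM final, 2 h at 37 C. GR nuclear translocation read as complemented b-gal luminescence after 1 h RT detection.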
# [6] = target: Mitogen-activated protein kinase 10 (Mus musculus) (UniProt Q61831); assay: JNK3 AlphaScreen Assay (AID 530; active means well fitted curve in either direction with a large enough effect, not every such curve was filed as active;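 further: kinase came from lysate of stimulated human HepG2 cells; signal reports phosphorylation of biotinylated GST-cJun 1-79 at Ser73 with 10 µM ATP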)
# Method in brief: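 qHTS format: compounds tested as titrations against IL-1beta/TNF-alpha-activated HepG2 lysate JNK3 with biotin-GST-cJun substrate and 10 uM ATP at room temperature. Loss of anti-phospho-cJun AlphaScreen signal indicates inhibition.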
# [7] = target: Cytochrome P450 3A4 (Homo sapiens) (UniProt P08684); assay: qHTS Assay for Inhibitors and Substrates of Cytochrome P450 3A4 (AID 884); further: potency means the concentration at half of the fitted maximal effect; nearly all actives have a fitted effect of over 50% in size
# Method in brief: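 20 nM human CYP3A4 with 25 uM Luciferin-PPXE (at KM) in 200 mM KPO4, preincubated 10 min with compound; NADPH regeneration started a 60 min RT reaction. Luciferin detected by luminescence, normalized to 57 uM ketoconazole as full inhibition.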
# [8] = target: Cytochrome P450 3A4 (Homo sapiens) (UniProt P08684); assay: qHTS Assay for Activators of Cytochrome P450 3A4 (AID 885); further: nearly all actives have a fitted effect of over 65% in size
# Method in brief: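 Steps: enzyme/substrate mix dispensed; compound added, 10 min RT; NADPH regeneration solution added, 60 min RT; luciferin detection buffer stops reaction; 20 min later luminescence measured.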
# [9] = Primary qHTS for small molecule stabilizers of the endoplasmic reticulum resident proteome: Secreted ER Calcium Modulated Protein (SERCaMP) assay (AID 1508630)
# Method in brief: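 GLuc-SERCaMP-expressing SH-SY5Y cells, pretreated 16 h with compound, are challenged with thapsigargin to empty ER calcium stores; after 4 h, coelenterazine is added directly to the medium and luminescence is imaged.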
# [10] = Confirmation and Secondary Assay for Modulators of Hemoglobin Beta Chain Splicing at IVS2 654 locus (AID 910);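 further: HeLa cells stably carrying EGFP split by mutant beta-globin IVS2-654 intron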
# Method in brief: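 HeLa cells stably expressing EGFP interrupted by β-globin IVS2-654 intron, seeded overnight in Opti-MEM/2% FCS, then treated 2 days at 37 °C. Restored splicing read as total peak GFP intensity per well by laser scanning cytometry (488 nm excitation, 500–520 nm emission); 500 nM antisense PNA as control.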
# [11] = Confirmation and Secondary Assay for Modulators of Hemoglobin Beta Chain Splicing at IVS2 705 locus (AID 930);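 further: HeLa cells stably expressing the EGFP-705 splicing reporter; GFP fluorescence per well restored by corrected splicing of the IVS2-705 intron in EGFP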
# Method in brief: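 Per-well GFP, captured at 1 x 8 µm resolution with 488 nm excitation, served as the read-out for HeLa EGFP-705 cells incubated 2 days with test compound versus DMSO.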
# [12] = qHTS Assay for Lipid Storage Modulators (AID 1519; calls by dose curve); settings: Drosophila S3 cells, BODIPY lipid droplet/cell ratio, laser cytometry, cells loaded with oleic acid
# Method in brief: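 Cells seeded at 5,000 per well were treated with compounds over a concentration series and loaded with oleic acid (400 uM, as added). Lipid droplet fluorescence (488 nm excitation, 500-530 nm channel) was read by laser-scanning cytometry and normalized to 20 uM Triacsin C.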
# [13] = target: Cytochrome P450 2D6 (Homo sapiens) (UniProt P10635); assay: Cytochrome P450 family 2 subfamily D member 6 (CYP2D6) small molecule antagonists: luciferase biochemical (cell-free) qHTS assay (AID 1645840; active means well fitted curve in the direction sought with a large enough effect in the repeat runs; an effect the other way counts as inactive or inconclusive; further: nearly all actives have a fitted effect of over 55% in size)
# Method in brief: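 P450-Glo luminescent screen: recombinant CYP2D6 enzyme–proluciferin substrate mix preincubated with compound 10 min at room temperature, then NADPH regeneration added for 1 h at room temperature. Detection reagent added for 20 min; luciferin light read as relative luminescence units.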
# [14] = target: Cytochrome P450 2C9 (Homo sapiens) (UniProt P11712); assay: Cytochrome P450 family 2 subfamily C member 9 (CYP2C9) small molecule antagonists: luciferase biochemical (cell-free) qHTS assay (AID 1645842; active means well fitted curve in the direction sought with a large enough effect in the repeat runs; an effect the other way counts as inactive or inconclusive; further: nearly all actives have a fitted effect of over 55% in size)
# Method in brief: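 Luminescence, after 20 min with luciferin detection reagent, reflected CYP2C9 turnover during a 1 h NADPH-driven reaction at 37C. Enzyme-substrate mix contained 0.4% bovine serum albumin and was preincubated with compound 10 min at room temperature.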
# [15] = target: Rap guanine nucleotide exchange factor 3 (Homo sapiens) (UniProt O95398); assay: Confirmatory qHTS for antagonist of cAMP-regulated guanine nucleotide exchange factor 3 (EPAC1) (AID 1645880); further: potency means the concentration at half of the fitted maximal effect; nearly all actives have a fitted effect of over 55% in size
# Method in brief: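 Nucleotide exchange uses 100 nM EPAC1, 250 nM RAP1B-BODIPY-GDP and 50 uM GDP, with compounds in a concentration-titration series. After 5 min at room temperature, fluorescence (480 nm ex/540 nm em) is read every 5 min for 30 min. Data are normalized to control ATA and DMSO.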
# [16] = target: Rap guanine nucleotide exchange factor 3 (Homo sapiens) (UniProt O95398); assay: Confirmatory qHTS for agonist of cAMP-regulated guanine nucleotide exchange factor 3 (EPAC1) (AID 1645881);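 further: EPAC1 catalysed release of BODIPY-GDP from Rap1B seen as fluorescence loss; nearly all actives have a fitted effect of over 75% in size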
# [17] = target: Rap guanine nucleotide exchange factor 4 (Homo sapiens) (UniProt Q8WZA2); assay: Confirmatory qHTS for agonist of cAMP-regulated guanine nucleotide exchange factor 4 (EPAC2) (AID 1645884);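 further: nucleotide exchange releases bodipy-GDP from Rap1 and this lowers its fluorescence; nearly all actives have a fitted effect of over 65% in size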
# [18] = target: Rap guanine nucleotide exchange factor 4 (Homo sapiens) (UniProt Q8WZA2); assay: Confirmatory qHTS for antagonist of cAMP-regulated guanine nucleotide exchange factor 4 (EPAC2) (AID 1645885); further: potency means the concentration at half of the fitted maximal effect; nearly all actives have a fitted effect of over 25% in size
# [19] = target: 3',5'-cyclic-AMP phosphodiesterase 4B (Homo sapiens) (UniProt Q07343); assay: qHTS Assay for Inhibitors of PDE-IV (AID 607; active means well fitted activation curve with a large enough effect in the main read-out, with a control signal flat, not every such curve was filed as active)
# Method in brief: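 The readout is membrane depolarisation from a cAMP-sensing CNG channel, detected with a potential dye at ex 535/em 590. Cells were HEK293-derived (endogenous PDE-IV) at 1000 cells/well, titrated up to 22.9 uM final.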
# [20] = target: Cytochrome P450 2C9 (Homo sapiens) (UniProt P11712); assay: qHTS Assay for Inhibitors and Substrates of Cytochrome P450 2C9 (AID 883); further: nearly all actives have a fitted effect of over 60% in size
# Method in brief: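 10nM CYP2C9 + 100uM Luciferin-H (=KM), 25mM KPO4; cpd 10 min 37C; NADPH regen, 60 min 37C; stop/detect with P450 Glo-Buffer 20 min; luminescence. Norm. to 57uM sulphaphenazole as full inhibition.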
# [21] = target: Ubiquitin carboxyl-terminal hydrolase 1 (Homo sapiens) (UniProt O94782); assay: Inhibitors of USP1/UAF1: Pilot qHTS (AID 504865);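 further: rhodamine fluorescence freed from ubiquitin-rhodamine substrate followed over time; top concentration of the series differs between compounds; nearly all actives have a fitted effect of over 35% in size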
# Method in brief: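 Enzyme-free wells gave the negative control, while test wells held 1nM USP1/UAF1 preincubated with compound for 15 min at room temperature. Ub-Rho at 150nM final started the reaction, and fluorescence at 480/540 nm was recorded kinetically.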
# [22] = target: DNA dC->dU-editing enzyme APOBEC-3G (Homo sapiens) (UniProt Q9HC16); assay: qHTS for inhibitors of Vif-A3G interactions: Validation (AID 588379)
# Method in brief: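 HeLa cells stably expressing Vif and A3G-eYFP, 700 cells/well, incubated overnight at 37 deg C, then exposed to compound overnight at 37 deg C. Inhibition of Vif-mediated degradation read as increased yellow fluorescence (Ex 488/Em 500-530) by laser-scanning cytometry.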
# [23] = qHTS profiling of the MIPE4 collection as inhibitors of Plasmodium falciparum (3D7) proliferation (AID 743344; call rule not given here); settings: P. falciparum 3D7 in erythrocytes, SYBR Green DNA fluorescence, 72 h; at 5.51 µM (top of the series) unless noted
# Method in brief: (§1)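 Erythrocytes infected with P. falciparum (0.3% parasitemia, 2.5% hematocrit) incubated with compounds 72 h at 37 C, 5% CO2. Lysis with saponin/Triton buffer containing SYBR Green I, overnight at room temperature in the dark; DNA fluorescence (485/535 nm) normalised to 0.29 uM artemisinin and DMSO.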
# [24] = qHTS profiling of the MIPE4 collection as inhibitors of Plasmodium falciparum (DD2) proliferation (AID 743345; call rule not given here); settings: P. falciparum Dd2 in erythrocytes, SYBR Green DNA, 72 h; at 5.51 µM (top of the series) unless noted
# Method in brief: as §1
# [25] = qHTS profiling of the MIPE4 collection as inhibitors of Plasmodium falciparum (DD2) proliferation (Rep 2) (AID 743346; call rule not given here); settings: P. falciparum Dd2 in erythrocytes, SYBR Green DNA, 72 h; at 5.51 µM (top of the series) unless noted
# Method in brief: as §1
# [26] = qHTS profiling of the MIPE4 collection as inhibitors of Plasmodium falciparum (HB3) proliferation (AID 743347; call rule not given here); settings: P. falciparum HB3 in erythrocytes, SYBR Green DNA, 72 h; at 5.51 µM (top of the series) unless noted
# Method in brief: as §1
# Glucocorticoid receptor (Homo sapiens), sequence (P04150 whole entry, looked up, the tested form may be a part): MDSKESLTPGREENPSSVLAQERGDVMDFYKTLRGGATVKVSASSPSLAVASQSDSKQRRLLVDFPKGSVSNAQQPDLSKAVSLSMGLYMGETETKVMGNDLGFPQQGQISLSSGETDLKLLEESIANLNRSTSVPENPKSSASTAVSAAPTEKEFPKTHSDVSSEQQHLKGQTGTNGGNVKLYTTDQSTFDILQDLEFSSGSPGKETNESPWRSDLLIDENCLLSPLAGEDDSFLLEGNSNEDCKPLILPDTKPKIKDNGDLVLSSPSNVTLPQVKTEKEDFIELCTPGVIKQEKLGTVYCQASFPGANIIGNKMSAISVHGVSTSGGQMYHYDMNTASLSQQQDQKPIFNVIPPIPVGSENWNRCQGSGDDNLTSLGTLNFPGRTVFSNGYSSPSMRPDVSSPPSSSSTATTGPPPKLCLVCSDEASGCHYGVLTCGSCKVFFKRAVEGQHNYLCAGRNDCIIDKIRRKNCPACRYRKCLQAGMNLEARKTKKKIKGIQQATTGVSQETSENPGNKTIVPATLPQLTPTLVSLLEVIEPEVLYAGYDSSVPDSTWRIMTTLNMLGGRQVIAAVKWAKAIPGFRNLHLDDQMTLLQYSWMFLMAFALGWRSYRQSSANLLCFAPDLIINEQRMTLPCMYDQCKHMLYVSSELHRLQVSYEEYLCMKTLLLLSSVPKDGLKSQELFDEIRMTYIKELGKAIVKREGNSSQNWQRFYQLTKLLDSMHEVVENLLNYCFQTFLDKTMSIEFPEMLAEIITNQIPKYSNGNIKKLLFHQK
# Cytochrome P450 2C9 (Homo sapiens), sequence (P11712 whole entry, looked up): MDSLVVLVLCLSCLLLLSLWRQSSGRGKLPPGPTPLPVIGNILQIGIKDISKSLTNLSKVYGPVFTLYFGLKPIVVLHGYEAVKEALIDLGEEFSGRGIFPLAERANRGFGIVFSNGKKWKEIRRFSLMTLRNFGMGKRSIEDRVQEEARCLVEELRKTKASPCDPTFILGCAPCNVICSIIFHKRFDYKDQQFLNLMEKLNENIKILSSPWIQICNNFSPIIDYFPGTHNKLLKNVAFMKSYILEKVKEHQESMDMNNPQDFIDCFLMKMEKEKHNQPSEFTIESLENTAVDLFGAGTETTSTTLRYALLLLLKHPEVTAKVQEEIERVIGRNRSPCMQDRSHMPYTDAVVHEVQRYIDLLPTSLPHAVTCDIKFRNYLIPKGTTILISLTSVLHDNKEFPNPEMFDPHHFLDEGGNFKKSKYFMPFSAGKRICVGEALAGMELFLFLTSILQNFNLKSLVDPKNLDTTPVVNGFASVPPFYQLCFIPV
# Cytochrome P450 1A2 (Homo sapiens), sequence (P05177 whole entry, looked up): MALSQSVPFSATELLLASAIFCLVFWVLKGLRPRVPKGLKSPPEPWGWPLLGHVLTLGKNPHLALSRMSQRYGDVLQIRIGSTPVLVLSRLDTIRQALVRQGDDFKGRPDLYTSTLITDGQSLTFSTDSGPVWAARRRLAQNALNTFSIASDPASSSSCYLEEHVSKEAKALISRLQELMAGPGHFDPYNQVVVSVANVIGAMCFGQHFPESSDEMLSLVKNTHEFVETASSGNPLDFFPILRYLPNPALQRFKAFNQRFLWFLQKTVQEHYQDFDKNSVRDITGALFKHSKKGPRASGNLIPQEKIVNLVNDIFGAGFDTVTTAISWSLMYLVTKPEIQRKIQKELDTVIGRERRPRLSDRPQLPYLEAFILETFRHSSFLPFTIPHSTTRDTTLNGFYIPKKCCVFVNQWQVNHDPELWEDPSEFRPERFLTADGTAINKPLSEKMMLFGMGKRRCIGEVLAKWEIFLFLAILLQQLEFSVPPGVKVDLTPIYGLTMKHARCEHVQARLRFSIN
# Rap guanine nucleotide exchange factor 3 (Homo sapiens), sequence (O95398 whole entry, looked up): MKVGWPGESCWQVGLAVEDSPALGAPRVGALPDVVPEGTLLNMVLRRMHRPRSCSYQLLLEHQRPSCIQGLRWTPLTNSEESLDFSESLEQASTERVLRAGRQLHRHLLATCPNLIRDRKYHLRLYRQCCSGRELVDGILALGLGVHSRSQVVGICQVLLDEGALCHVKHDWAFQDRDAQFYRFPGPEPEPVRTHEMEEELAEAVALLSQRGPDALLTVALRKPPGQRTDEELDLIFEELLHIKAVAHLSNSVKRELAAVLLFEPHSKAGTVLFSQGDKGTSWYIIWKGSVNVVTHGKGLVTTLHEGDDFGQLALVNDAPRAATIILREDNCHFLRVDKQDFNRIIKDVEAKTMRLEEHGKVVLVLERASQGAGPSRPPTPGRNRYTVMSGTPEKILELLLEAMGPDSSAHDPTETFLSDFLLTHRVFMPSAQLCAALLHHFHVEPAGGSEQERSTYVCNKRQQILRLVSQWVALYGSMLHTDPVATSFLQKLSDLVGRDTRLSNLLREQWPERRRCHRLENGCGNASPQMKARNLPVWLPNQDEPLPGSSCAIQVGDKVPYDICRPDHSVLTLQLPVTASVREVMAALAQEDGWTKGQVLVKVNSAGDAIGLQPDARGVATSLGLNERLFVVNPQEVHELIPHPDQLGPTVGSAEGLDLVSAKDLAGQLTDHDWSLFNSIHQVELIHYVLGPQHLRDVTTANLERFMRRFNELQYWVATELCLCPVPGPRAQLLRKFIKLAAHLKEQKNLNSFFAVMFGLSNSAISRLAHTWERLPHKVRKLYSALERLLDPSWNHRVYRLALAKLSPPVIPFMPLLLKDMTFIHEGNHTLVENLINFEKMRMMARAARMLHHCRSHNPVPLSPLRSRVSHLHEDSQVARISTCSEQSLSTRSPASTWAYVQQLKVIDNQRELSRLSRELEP
# Cytochrome P450 3A4 (Homo sapiens), sequence (P08684 whole entry, looked up): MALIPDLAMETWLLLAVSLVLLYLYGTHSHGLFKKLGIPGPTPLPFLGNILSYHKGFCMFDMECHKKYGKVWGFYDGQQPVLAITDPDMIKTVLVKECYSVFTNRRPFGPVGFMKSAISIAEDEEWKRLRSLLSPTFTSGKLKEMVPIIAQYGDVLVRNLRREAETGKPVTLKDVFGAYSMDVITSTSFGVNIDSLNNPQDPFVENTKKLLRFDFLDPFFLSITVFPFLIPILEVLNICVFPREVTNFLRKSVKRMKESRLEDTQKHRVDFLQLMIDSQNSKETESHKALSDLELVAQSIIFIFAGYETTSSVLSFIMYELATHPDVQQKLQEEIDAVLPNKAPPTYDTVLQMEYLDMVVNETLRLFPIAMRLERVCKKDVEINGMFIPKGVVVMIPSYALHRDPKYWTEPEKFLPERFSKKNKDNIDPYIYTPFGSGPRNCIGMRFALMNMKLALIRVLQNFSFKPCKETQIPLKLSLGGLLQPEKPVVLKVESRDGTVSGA
# Rap guanine nucleotide exchange factor 4 (Homo sapiens), sequence (Q8WZA2 whole entry, looked up): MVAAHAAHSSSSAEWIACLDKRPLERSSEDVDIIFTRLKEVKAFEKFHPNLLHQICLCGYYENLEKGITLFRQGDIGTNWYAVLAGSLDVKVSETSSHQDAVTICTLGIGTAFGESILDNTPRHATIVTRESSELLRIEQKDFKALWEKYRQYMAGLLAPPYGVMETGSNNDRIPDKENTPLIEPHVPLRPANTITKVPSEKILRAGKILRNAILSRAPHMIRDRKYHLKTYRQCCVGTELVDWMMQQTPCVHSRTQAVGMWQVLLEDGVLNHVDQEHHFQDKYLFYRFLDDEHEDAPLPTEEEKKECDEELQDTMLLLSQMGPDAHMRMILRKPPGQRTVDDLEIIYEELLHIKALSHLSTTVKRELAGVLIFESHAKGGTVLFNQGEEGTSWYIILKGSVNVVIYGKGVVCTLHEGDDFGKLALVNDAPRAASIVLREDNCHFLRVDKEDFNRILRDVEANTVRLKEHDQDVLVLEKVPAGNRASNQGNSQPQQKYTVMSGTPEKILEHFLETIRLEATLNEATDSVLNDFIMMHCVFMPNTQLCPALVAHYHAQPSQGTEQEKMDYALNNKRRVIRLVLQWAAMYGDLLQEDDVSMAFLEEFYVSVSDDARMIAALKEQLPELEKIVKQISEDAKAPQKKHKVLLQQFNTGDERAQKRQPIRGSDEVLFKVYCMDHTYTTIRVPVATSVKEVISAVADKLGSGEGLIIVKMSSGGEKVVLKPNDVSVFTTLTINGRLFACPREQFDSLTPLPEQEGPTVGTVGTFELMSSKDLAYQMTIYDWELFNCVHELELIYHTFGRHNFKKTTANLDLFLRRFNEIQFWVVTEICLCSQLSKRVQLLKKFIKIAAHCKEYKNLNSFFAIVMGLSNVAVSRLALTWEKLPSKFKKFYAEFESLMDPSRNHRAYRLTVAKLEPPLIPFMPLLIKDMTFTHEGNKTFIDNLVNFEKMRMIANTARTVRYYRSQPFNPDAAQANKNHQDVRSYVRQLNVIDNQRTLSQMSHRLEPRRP
# Ubiquitin carboxyl-terminal hydrolase 1 (Homo sapiens), sequence (O94782 whole entry, looked up): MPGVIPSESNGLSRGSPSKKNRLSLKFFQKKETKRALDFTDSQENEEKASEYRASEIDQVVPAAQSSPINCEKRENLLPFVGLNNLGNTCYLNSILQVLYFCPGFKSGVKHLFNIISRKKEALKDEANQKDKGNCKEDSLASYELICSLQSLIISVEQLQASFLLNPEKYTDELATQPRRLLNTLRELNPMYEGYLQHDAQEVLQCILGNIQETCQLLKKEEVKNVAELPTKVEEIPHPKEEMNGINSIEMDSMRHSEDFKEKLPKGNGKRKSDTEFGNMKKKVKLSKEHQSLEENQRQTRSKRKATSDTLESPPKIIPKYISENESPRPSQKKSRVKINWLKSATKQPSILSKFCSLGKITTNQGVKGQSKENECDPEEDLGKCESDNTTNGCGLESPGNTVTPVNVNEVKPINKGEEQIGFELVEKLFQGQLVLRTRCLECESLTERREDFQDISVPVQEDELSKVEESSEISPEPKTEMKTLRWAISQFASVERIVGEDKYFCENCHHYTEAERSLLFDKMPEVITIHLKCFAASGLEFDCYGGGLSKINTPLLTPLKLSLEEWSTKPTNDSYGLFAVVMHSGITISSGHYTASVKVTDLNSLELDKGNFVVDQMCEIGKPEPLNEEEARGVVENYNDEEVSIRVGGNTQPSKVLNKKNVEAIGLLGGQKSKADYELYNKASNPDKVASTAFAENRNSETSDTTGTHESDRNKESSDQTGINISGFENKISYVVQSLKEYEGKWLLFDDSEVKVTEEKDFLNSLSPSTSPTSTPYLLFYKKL
structure (smiles),measurement,setting,value
COc1ccc(Oc2ncc3ncc(=O)n(CCc4ccccc4)c3n2)cc1,"activity change, negative = inhibition",[1],-14.7% (inactive)
same,Potency,[2],0.631 µM (active)
same,"activity, negative = inhibition",[3],3.46% (inactive)
same,Potency,[4],> 9.22 µM (inactive)
same,Potency,[5],> 46 µM (inactive)
same,Potency,[6],inactive
same,Potency,[7],1.26 µM (active)
same,Potency,[8],inactive
same,outcome,[9],inactive
NC(Cc1ccc(O)c(O)c1)C(=O)O (centres undefined),Potency,[10],inactive
same,outcome,[11],inactive
same,"activity change, negative = inhibition",[12]; at 57.5 µM (top of the series),11.6% (inactive)
same,max response,[12]; measured here: cell count channel max response,4.16%
same,max response,[12]; measured here: lipid channel max response,20.4%
same,Potency,[13],inactive
same,Potency,[14],inactive
same,Potency,[15],1.4 µM (active)
same,Potency,[16],inactive
same,Potency,[17],inactive
same,Potency,[18],44.1 µM (active)
N[C@@H](C(=O)O)c1ccc(O)c(C(=O)O)c1,Potency,[2],inactive
same,Potency,[4],> 46 µM (inactive)
same,Potency,[5],> 46 µM (inactive)
same,Potency,[6],inactive
same,Potency,[19],inactive
same,Potency,[20],inactive
same,Potency,[21],inactive
same,outcome,[22],inactive
same,outcome,[9],inactive
NCCC[C@H](N)CC(=O)N[C@H]1CNC(=O)[C@H]([C@H]2C[C@H](O)N=C(N)N2)NC(=O)C(=CNC(N)=O)NC(=O)[C@H](CO)NC(=O)[C@H](CO)NC1=O (β3hOrn-[Dap]SS[ΔAla(3-NHCONH2)][X4]; lactam 1-C),"parasite growth, % of DMSO control",[23],66.2%
same,"parasite growth remaining, % of DMSO control (lower = more inhibition)",[24],79.9%
same,"parasite growth, % of control (lower = inhibition)",[25],92.5%
same,"growth, % of control",[26],71.8%
same,outcome,[9],inactive
